Reference: PubChem BioAssay (NCI)
“And” between values parts separate entries of the source, which are not always exact repeats. Identical values can stand only once. This is part of a sample that, as a whole, favours compounds with a hit. Of some 79,000 tested, about 15% had one in any assay. The source made the active and inactive calls. Cut-off read from the data, not from the text of the source: active = growth inhibition above about 70%; inactive = the rest.

Tests used:
[1] = NCI Yeast Anticancer Drug Screen. Data for the rad50 strain (AID 155);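 note: 0% = growth of vehicle-only cultures of the same strain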; details: S. cerevisiae rad50 strain growth inhibition; at 50.0 µM; stronger effect = higher value
Outline: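 Yeast carrying a defined DNA repair defect were exposed to test compounds, and growth was compared with vehicle-treated controls to give percent inhibition.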

[2] = NCI Yeast Anticancer Drug Screen. Data for the mec2-1 strain (AID 157); details: S. cerevisiae mec2-1 strain, at 50.0 µM, stronger effect = higher value
Outline: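 Vehicle-treated cultures served as reference for growth inhibition of compound-exposed mec2-1 yeast.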

[3] = NCI Yeast Anticancer Drug Screen. Data for the sgs1 mgt1 strain (AID 161);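 note: 0% = growth of cultures given vehicle only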; details: S. cerevisiae sgs1 mgt1 strain, at 50.0 µM, stronger effect = higher value
Outline: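 Test agents were incubated with a DNA-repair-mutant yeast strain. Growth was then read and compared against vehicle-treated controls.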

[4] = NCI Yeast Anticancer Drug Screen. Data for the cln2 rad14 strain (AID 165);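 note: 0% = growth equal to vehicle treated cultures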; details: S. cerevisiae cln2 rad14 strain, at 50.0 µM, stronger effect = higher value
Outline: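 Each compound was tested on cln2 rad14 yeast. Inhibition of growth was calculated against vehicle-exposed controls.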

[5] = NCI Yeast Anticancer Drug Screen. Data for the bub3 strain (AID 167); details: S. cerevisiae bub3 mutant strain, at 50.0 µM, stronger effect = higher value
Outline: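 Compounds were applied to a genetically altered yeast strain carrying a cell-cycle control defect. Growth inhibition was scored against vehicle-treated controls.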

[6] = NCI Yeast Anticancer Drug Screen. Data for the mlh1 rad18 strain (AID 175); details: S. cerevisiae mlh1 rad18 strain growth inhibition; at 50.0 µM; stronger effect = higher value
Outline: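 Vehicle-treated cultures served as the reference for growth inhibition in a yeast strain carrying DNA damage repair alterations exposed to each compound.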

Measured: growth inhibition

O=C(O)COc1ccccc1
inactive: [1] 10.9% and -7.6% | [2] 9.2% and 1.65% | [3] 5.8% and -36.2% | [4] -16.6% and 6.7% | [5] -10.2% and -17.4% | [6] -13.2% and -0.15%

O=[N+]([O-])c1ccc(NC(c2ccccc2)P(=O)(Oc2ccccc2)Oc2ccccc2)cc1 (configuration not stated)
inactive: [1] -1.75% | [2] -6.4% | [3] -43.1% | [4] -6% | [5] -2.05% | [6] 3.65%

Nc1cccc2scnc12 (tested in a mixture with another compound)
inactive: [1] -13.9% | [2] 3.8% | [3] 29.7% | [4] -7.85% | [5] -10.3% | [6] 19.1%

CCS(=O)(=O)CCN1C(=O)CN=C(c2ccccc2F)c2cc(Cl)ccc21
inactive: [1] 27.6% | [2] 6% | [3] 20.8% | [4] 12.4% | [5] -0.7% | [6] 16.4%

CNC(=O)Oc1cccc(N=CN(C)C)c1
inactive: [1] 7.65% | [2] 1.05% | [3] 0% | [4] 9.9% | [5] -20.4% | [6] 16.7%

CO[As](OC)c1ccc(N=Nc2ccc(N(C)C)cc2)cc1
active: [1] 98.4% | [2] 99.2% | [3] 98.9% | [4] 98.6% | [5] 99% | [6] 99.2%

CCc1ccc(CCN2CCCCC2)nc1
inactive: [1] -24.6% | [2] -21.4% | [3] -21.4% | [4] 6.75% | [5] -15.5% | [6] -1.6%

COC(=O)C1C(O)CC2(O)CC(O)CC(O)C(O)CCC(O)CC(O)CC(=O)OC(C)C(C)C(O)C(C)/C=C/C=C/C=C/C=C/C=C/C=C/C=C/C(OC3OC(C)C(O)C(N)C3O)CC1O2 (configuration not stated)
inactive: [1] -6.8% | [2] 6.95% | [3] -4.9% | [4] 6.15% | [5] 1.6% | [6] -3.7%

NC(=O)c1cc([N+](=O)[O-])cc([N+](=O)[O-])c1
inactive: [1] 1.35% | [2] -16.2% | [3] 9.1% | [4] 0% | [5] 3.35% | [6] 14.8%

O=[N+]([O-])c1ncccc1NCCN1CCCC1
inactive: [1] -2.2% | [2] -0.5% | [3] -15.8% | [4] -29.3% | [5] 7.05% | [6] 4.7%

O=C1CC2OCC=C3CN4CCC56c7ccccc7N1C5C2C3CC46O (configuration not stated)
inactive: [1] 25.3% | [2] -21.2% | [3] 6.1% | [4] -1.2% | [5] 30.7% | [6] -62.1%

O=c1[nH]c2ccc([As](=O)(O)O)cc2[nH]1
inactive: [1] -8.7% | [2] -1.1% | [3] -0.95% | [4] -5.2% | [5] 13.7% | [6] 8.55%

N#CC(C#N)=Cc1ccc(Cl)cc1
inactive: [1] 13.6% and 9.25% | [2] -2.05% and -21.4% | [3] 8.5% and 19.9% | [4] 3.45% and -9.95% | [5] -8.1% and 0.15% | [6] 20.7% and 20.1%

O=P1(N(CCCl)CCCl)Oc2c(Cl)cc(Cl)c(Cl)c2Cc2c(Cl)c(Cl)cc(Cl)c2O1
inactive: [1] -15.1% | [2] -31.7% | [3] 2.85% | [4] 0.25% | [5] -14.2% | [6] -10.7%

CC(=O)CC(C)=O.CC(=O)CC(C)=O.[Mn]
inactive: [1] 17.1% | [2] 1.05% | [3] 1.75% | [4] -42.2% | [5] -3.3% | [6] -2.5%

COc1ccc(C(N)Cc2cc(OC)c(OC)c(OC)c2)cc1 (configuration not stated)
inactive: [1] -14.9% | [2] 6.1% | [3] 2.9% | [4] -10.5% | [5] 7.8% | [6] -8.6%

CCC1CN2CCC3(C(=O)Nc4ccccc43)C2CC1/C(=C/OC)C(=O)OC (configuration not stated)
inactive: [1] -1.8% | [2] -12.3% | [3] 7.85% | [4] 2.55% | [5] 13.7% | [6] 12.4%

Cn1c(O)c(C=N)c(=O)n(C)c1=O
inactive: [1] 15.1% | [2] 5.4% | [3] -2.6% | [4] 7.45% | [5] 0.8% | [6] 4.7%

O=C(Nc1cccc(F)c1)c1c(O)[nH]c(=S)[nH]c1=O
inactive: [1] 26.1% | [2] 14.3% | [3] 38.4% | [4] 10.9% | [5] 21.3% | [6] 40.2%

CCCCCCCCCCCCCCCCCC(=O)NC(CC(=O)OCCCCCC)c1ccc(N(CCCl)CCCl)cc1 (configuration not stated)
inactive: [1] -2.6% | [2] 10.8% | [3] 12.8% | [4] -6.5% | [5] -3.9% | [6] 22.6%

CC1(C)N=C(N)N=C(N)N1c1ccc(CCc2ccc(S(=O)(=O)F)cc2)cc1
inactive: [1] 9.15% | [2] 7% | [3] -7.3% | [4] -6.2% | [5] -8.7% | [6] 7.65%

O=C(O)C1C2Cc3ccccc3C21 (configuration not stated)
inactive: [1] 18.1% | [2] 10.4% | [3] -8.35% | [4] -5.9% | [5] -20.3% | [6] -12.6%

CC1(C)OP23(NC(=O)OC2(C(F)(F)F)c2ccccc2O3)OC1(C)C (configuration not stated)
inactive: [1] -14.6% | [2] -13.5% | [3] -40.5% | [4] -4.1% | [5] -41.6% | [6] -27.4%

O=[N+]([O-])c1ccc(CCBr)cc1
inactive: [1] 28.8% and 30.2% | [2] 1.25% and 37.6% | [3] 13.4% and 34% | [4] 17.1% and 11.8% | [5] 36.3% and 3.2% | [6] 17.6% and -2.15%

C(=C/P(c1ccccc1)c1ccccc1)/P(c1ccccc1)c1ccccc1
inactive: [1] 4.05% | [2] 8.95% | [3] 1.9% | [4] -18.4% | [5] 2.75% | [6] 2.7%

CN(C)CCC(=O)c1ccccc1
inactive: [1] 3.05% and -40.5% | [2] 0.7% and 11.3% | [3] 5.85% and -7.35% | [4] -0.6% and -27.6% | [5] 4.35% and -1.8% | [6] 4.4% and 10.6%

CC1CCCN(C(c2ccccc2)C(O)c2ccccc2)C1 (configuration not stated)
inactive: [1] 5.9% | [2] 1.35% | [3] 13.2% | [4] -19.4% | [5] 46.5% | [6] 7.6%

CCOP(=S)(OCC)OP(=O)(CC)CC
inactive: [1] 3.1% | [2] -10.1% | [3] -1.7% | [4] 4.4% | [5] 9.2% | [6] -2.55%

CN(N=O)C1=NC2(CCCCC2)P(=O)(NNc2ncccn2)O1 (configuration not stated)
inactive: [1] 0.9% | [2] -17.9% | [3] -15.2% | [4] 9.85% | [5] 11.2% | [6] 13.1%

C[CH2][Pb]([CH2]C)([CH2]C)[n]1ccnc1
inactive: [1] -22.6% | [2] -6.8% | [3] -11.9% | [4] -29.3% | [5] -1.4% | [6] -9%

O=C1CN=CN1
inactive: [1] -8.85% | [2] 8.85% | [3] -0.45% | [4] -12.6% | [5] -7.5% | [6] -5.3%

Cc1c(OCC(=O)N/N=C/c2ccc(N(CCCl)CCCl)cc2)ccc2c(=O)c3ccccc3oc12
inactive: [1] -1.95% | [2] -10.3% | [3] -3.15% | [4] -15.5% | [5] 13.8% | [6] -8.35%

O=[As](O)(O)c1ccc(F)cc1
inactive: [1] 3.45% | [2] 9.8% | [3] -4.35% | [4] 14.6% | [5] 9.3% | [6] 2.95%

O.[Co].[NH2-].[NH2-].[NH2-].[NH2-].[NH2-]
inactive: [1] 27.9% | [2] -27.1% | [3] 36.2% | [4] 12.8% | [5] 24.2% | [6] 33.4%

O=C1c2c(ccc3ccccc23)CN2CCCCC12 (configuration not stated)
inactive: [1] 42.2% | [2] 19.6% | [3] 61.9% | [4] 14% | [5] 40.4% | [6] 45.2%

COc1ccc(NC2=NCCO2)c2ccccc12
inactive: [1] -11.9% | [2] -42.3% | [3] -31.1% | [4] -0.3% | [5] -13.4% | [6] -20.9%

OCCBr
inactive: [1] -2.95% | [2] -7.7% | [3] -4.65% | [4] -1.05% | [5] -0.7% | [6] -17.9%

CCCCOP(=S)(Nc1ccccc1)OCCCC
inactive: [2] 40.7% | [4] 42%
active: [1] 91% | [3] 81.8% | [5] 73.5% | [6] 82.2%

O=c1cc(O)c1=O
inactive: [1] 23.2% | [2] 18% | [3] -6.05% | [4] 14.9% | [5] 16.8% | [6] 31.9%

O=C([O-])C(F)(F)C(F)(F)F.[C-]#[O+].[C-]#[O+].[C-]#[O+].[C-]#[O+].[C-]#[O+].[Mn]
inactive: [1] -8% | [2] -29% | [3] 3.65% | [4] 0% | [5] 0.25% | [6] -7.25%

CC1CCC(OC(=O)CCl)CC1 (configuration not stated)
inactive: [1] 18.1% | [2] 19.4% | [3] 13.3% | [4] 7.45% | [5] 8.95% | [6] -8.75%

O=[N+]([O-])c1ccccc1-c1ccccc1
inactive: [1] 24.3% | [2] -27.8% | [3] 7.05% | [4] 13.2% | [5] -21.8% | [6] 2.25%
